Compound activity: PubChem, several laboratories
Shown are actives, neighbours in structure and some others; about 2.8% of the full set was active somewhere.
Shn3 3UTR inh: reduction of Shn3 3'UTR firefly luciferase signal, primary screen, Schnurri-3 inhibitor project, cell-based, Clone20 osteoblasts, set 2; Clone20 osteoblast Shn3 3'UTR firefly luciferase, 24 h; inhibition, % at 12.5 µM; actives 0.52% (n = 360,000);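 active means mean inhibition of at least 75% with every replicate also reaching 75%; inconclusive means mean inhibition at least 75% but some replicate below; inactive means mean inhibition below 75%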;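 further: 0% = median of neutral control wells and 100% = pilot-screen positive control compound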
HIF-2a inh: HIF-2a reporter inhibitors, primary screen, luminescence, 786-0 RCC cells; AID 624352, 2012; 786-0 RCC cells HIF-2a reporter, luciferase luminescence, overnight; actives 0.72% (n = 360,000); inhibition, % at 18.8 µM;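 active means inhibition of the luminescence signal of 40% or more relative to plate controls, in a single-dose primary screen at 18.75 µM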
KKLEB cytotox: cytotoxicity in KKLEB CF airway cells, primary screen, cytotoxicity control for CF NF-kB inhibitor project, cell-based, uHTS, fluorescence assay plates; KKLEB CF airway cells viability, ATPlite luminescence, overnight; stronger effect = lower value; cells stimulated with P. aeruginosa culture filtrate; activity change (cytotoxicity), % at 5 µM; actives 0.36% (n = 360,000);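 active means corrected activity change at or below -50% at 5 µM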
TRPM1 prom inh: inhibitors of MITF-dependent TRPM1 promoter reporter, primary screen, cell-based, SK-MEL-5, single point, luciferase | SK-MEL-5 TRPM1 promoter luciferase, 24 h | inhibition, % at 12.5 µM | actives 0.83% (n = 330,000);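 active means mean inhibition across replicates of 60% or more, whatever share of single replicates reaches that level; inconclusive means some that reach 60%, reason not given; inactive means mean inhibition across replicates below 60%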
Peg3 prom inh: Peg3 promoter-driven luciferase inhibitors, primary screen, cell-based, HeLa, luciferase luminescence | inhibition, % at 20 µM | HeLa PEG-Prom luciferase reporter, overnight | actives 1.7% (n = 360,000) | AID 588405, 2011;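 active means inhibition of at least 50% at 20 µM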
CF NFkB inh: inhibitors of PAF-induced NF-kB signaling, primary screen, cell-based, GFP fluorescence, uHTS. KKLEB NF-kB-GFP reporter, GFP fluorescence overnight. inhibition, % at 5 µM. actives 0.86% (n = 360,000). AID 588850, 2011;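 active means at least 50% inhibition at 5 µM, scaled per plate between neutral and stimulator controls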;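 further: PAF is a Pseudomonas aeruginosa culture filtrate used as stimulus; plate controls were PAF-stimulated DMSO wells for no effect and unstimulated DMSO wells for full effect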
* = called active by the depositor; ? = inconclusive; . = not tested or not shown.

SMILES	Shn3 3UTR inh	HIF-2a inh	KKLEB cytotox	TRPM1 prom inh	Peg3 prom inh	CF NFkB inh
CCOC(=O)CSC1=NC(=O)/C(=C\c2ccc(OC(C)=O)cc2)S1	-35.3	18.6	1.0	78.7*	53.4*	0.4
Fc1ccc(-n2nnnc2-c2cnc(-c3cccs3)nc2C(F)(F)F)cc1	90.4*	5.1	-14.8	27.2	100.2*	-7.0
CCC(C)NC(=O)c1c(N)n(/N=C/c2ccccn2)c2nc3ccccc3nc12 (stereo not given)	1.3	-16.3	-3.7	4.7	47.2	1.9
COc1ccc(C=C(C#N)C(=O)c2ccccc2)cc1	.	-1.8	.	.	.	.
COc1ccc2c(CC(=O)Nc3ncc(C)s3)coc2c1	-57.5	-238.2	-7.3	-40.5	65.5*	25.5
CCOc1ccc(N(CC(=O)Nc2nccs2)S(=O)(=O)c2c(C)[nH]c(=O)[nH]c2=O)cc1	-10.2	-3.6	-6.2	-1.2	-5.5	-6.8
CCN(CC)S(=O)(=O)c1ccc(C)c(NS(=O)(=O)c2cc(/C=C/C(=O)O)cc(OC)c2OC)c1	9.8	15.9	-5.6	6.7	15.7	5.5
COc1ccccc1CNc1nc(NCCOc2ccccc2Cl)c2sccc2n1	78.1	-9.0	-28.9	.	59.6*	18.0
CN(C)C1(CNC(=O)C2CCN(S(=O)(=O)c3cccc(C(F)(F)F)c3)CC2)CCCCC1	-5.8	4.1	-20.6	-4.1	27.3	6.4
CS(=O)(=O)c1ccc(S(=O)(=O)N2CCN(C(=O)C(O)c3ccccc3)CC2)cc1 (stereo not given)	.	-5.5	.	.	.	.
c1csc(C(c2nnnn2C2CCCCC2)N2CCCC3(CCCCC3)C2)c1 (stereo not given)	35.9	14.3	-5.9	-8.6	11.0	13.8
COc1ccccc1-c1sc2cc3c(cc2c1-c1ccc(OCCN2CCCCC2)cc1)OCO3	-12.6	21.6	-28.2	-0.9	100.1*	24.7
COc1cc(-c2noc(C)c2/C=C/c2ccc(N)cc2)cc(OC)c1OC	3.0	31.3	-39.2	63.5*	-50.5	40.4
COc1cccc(C(=O)Nc2ccc3c(cc2=O)[C@@H](NC(C)=O)CCc2cc(OC)c(OC)c(OC)c2-3)c1	16.4	36.9	-11.2	62.1*	21.6	38.2
COc1ccc(OC)c(C(c2nnnn2Cc2ccccc2)N2CCN(C3CCCCC3)CC2)c1 (stereo not given)	90.2*	11.6	-0.3	-3.6	22.1	13.0
CCCCCCCC(=O)OCC(O)CO (stereo not given)	-1.5	-5.4	-59.5*	-1.8	-11.8	-8.0
Cc1cccc(N2CCN(S(=O)(=O)c3ccc4[nH]c(=O)ccc4c3)CC2)c1C	25.3	-2.1	12.1	.	35.5	-14.9
CCOc1cc(N2CCOCC2)c(OCC)cc1NC(=O)c1nn(CC)c(=O)c2ccccc12	12.6	-17.8	-13.1	14.9	60.5*	18.5
COC(=O)C(C)NC(=O)c1cn(-c2ccccc2OC)c(=O)c2ccccc12 (stereo not given)	-9.0	6.8	4.8	13.6	11.0	-13.8
Cc1[nH][nH]c(=O)c1C(c1c(C)[nH][nH]c1=O)c1cn(Cc2ccc(Cl)c(Cl)c2)c2ccccc12	12.4	-13.8	-15.2	40.4	44.9	29.7
CN1C2=NCCN2C(=O)c2cc(Cl)ccc21	11.2	11.2	4.1	-6.9	3.8	-4.4
Cc1cnc(NC(=O)c2nn(C)cc2[N+](=O)[O-])s1	18.9	-23.8	-3.2	?	93.5*	15.5
O=C1C(F)=CC(COC(c2ccccc2)(c2ccccc2)c2ccccc2)OC1n1cc(F)c(=O)[nH]c1=O (stereo not given)	97.7*	87.3*	-82.3*	114.3*	98.1*	90.5*
CC(C)n1cc(CN2CCCC(C(=O)Nc3cccc(-c4cc5ccccc5[nH]4)c3)C2)cn1 (stereo not given)	32.8	6.6	-13.1	-1.9	97.3*	26.1
COc1ccccc1N1CCN(Cc2cc(Br)c(O)c3ncccc23)CC1	69.8	11.7	-9.2	70.8*	19.9	12.8
SMILES	Shn3 3UTR inh	HIF-2a inh	KKLEB cytotox	TRPM1 prom inh	Peg3 prom inh	CF NFkB inh
Cc1cc2ccccn2c1C(=O)c1cccc([N+](=O)[O-])c1	16.0	-2.9	-8.4	11.5	8.1	12.8
C=Cc1ncc(OC)c2c1[nH]c1ccccc12	11.9	31.4	-53.9*	82.2*	80.5*	5.3
CCOc1cc(S(=O)(=O)n2cnc(C)c2)ccc1Cl	0.1	12.9	9.0	3.7	3.2	-23.8
CC[n+]1ccccc1/C=C1\Sc2ccc(C)cc2N1C	81.2	-8.3	-7.9	15.5	13.5	-56.3
CC[n+]1c(/C=C/Nc2ccccc2)sc2ccccc21	91.7*	-3.0	0.1	6.4	-2.9	1.4
CCOC(=O)c1c(N2C(=O)Nc3ccccc3N2O)sc2c1CCCC2	0.4	16.9	1.1	-3.3	7.8	-4.3
O=C(c1ccncc1)N1CCN(c2cc(-c3ccccc3)nc3cc(-c4cccc(Cl)c4)nn23)CC1	9.7	-26.2	-6.6	.	47.3	3.6
O=C(Nc1ccc(S(=O)(=O)N2CCN(Cc3ccccc3)CC2)cc1)c1cnccn1	82.4*	17.3	7.4	18.8	5.3	-4.2
CC1CCN(CCNC(=O)c2ccc3c(=O)n(Cc4ccc(Cl)cc4)c(=S)[nH]c3c2)CC1	-8.3	30.3	-12.5	45.2	94.5*	-5.1
Cc1cccnc1CCNC(=O)c1ccc(OC2CCN(Cc3ccccn3)CC2)cc1	12.8	18.8	-1.2	18.2	72.3*	-36.3
O=C(N/N=C\c1ccc([N+](=O)[O-])s1)c1cncc(Br)c1	4.4	-23.0	16.4	78.4*	63.3*	11.9
O=C(CNC(=O)c1cccc(F)c1)N/N=C/c1ccc([N+](=O)[O-])s1	20.9	0.9	-0.3	70.9*	2.7	4.8
COc1ccc([C@@]2(C(C)C)ON(c3ccccc3C(F)(F)F)C2=O)cc1	-26.4	7.3	-0.3	-3.3	62.1*	52.9*
Cc1ccc(OCCCC(=O)N(C)CC(=O)Nc2c(C)cccc2C)cc1	-3.1	-8.0	1.2	.	-8.0	-7.3
Nc1ccc(C(=O)N/N=C\c2cc(N=Nc3cccc4ccccc34)ccc2O)cc1	89.1*	-40.7	6.0	39.6	26.8	7.0
CC1CCC2(CC1)OCC1(CCC3(COC4(CCC(C)CC4)OC3)C1=O)CO2 (stereo not given)	-10.8	14.0	-3.3	10.1	0.2	3.1
CN(CC(=O)NCC(=O)Nc1ccc(F)cc1)C1CCS(=O)(=O)C1 (stereo not given)	7.0	11.1	-11.3	0.1	6.1	-10.8
COc1ccc(C(=O)c2cc([N+](=O)[O-])ccc2N2CCOCC2)cc1	-0.6	29.4	-29.2	50.0	6.7	59.5*
